# Test results published in PubChem BioAssay.
# Activity calls are given as the source filed them.
# What was measured:
# [1] = biological target: Albumin (Bos taurus) (UniProt P02769); experiment: bovine serum albumin binders on microarray, profiling panel, artefact control for SMM control protein annotation, biochemical, small-molecule microarray, Alexa647 label, 635/667 nm fluorescence (AID 1118); conditions: BSA-A647 binding, fluorescence 635 nm, higher = more signal;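 also: score merges 667 nm emission intensity and signal-to-noise per printed compound spot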
# [2] = small-molecule microarray binders of probe aXIP, primary screen, biochemical, NeuroSMM set, 635/667 nm fluorescence (AID 1119); conditions: higher = more signal, called active from +8 up or from −8 down;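 also: probe is the protein aXip251-270 applied at 1 µg/mL to compound-printed slides; binding of probe to printed compounds measured as 667 nm fluorescence plus signal to noise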
# [3] = small-molecule binders of probe aNOTCH3, primary screen, biochemical, small-molecule microarray, 635/667 nm fluorescence (AID 1120); conditions: higher = more signal;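 also: probe is a biotin-tagged antibody raised against NOTCH3 rather than NOTCH3 protein; score merges spot fluorescence near 667 nm with spot signal to noise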
# [4] = small-molecule binders of probe aNOTCH2, primary screen, biochemical, small-molecule microarray, 635/667 nm fluorescence (AID 1121); conditions: higher = more signal;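 also: score merges feature fluorescence read at 667 nm with its signal to noise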
# [5] = biological target: Carbonic anhydrase 2 (Homo sapiens) (UniProt P00918); experiment: CAII small-molecule binders, profiling panel, biochemical, small-molecule microarray, Alexa647-labelled CAII (AID 1122); conditions: CAII-A647 binding fluorescence, higher = more signal
# [6] = COS7 lysate on small-molecule microarray, probe aHis, 635 nm (AID 1123); conditions: COS7 cell lysate, fluorescence, higher = more signal;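 also: z-score combines 667nm fluorescence intensity with signal-to-noise per printed compound spot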
# [7] = compound binding in COS7 lysate, probe aLAP1, primary screen, cell lysate, small-molecule microarray (AID 1124); conditions: probe aLAP1, fluorescence, higher = more signal;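 also: lysate comes from COS7 cells expressing LAP1 and is applied at 0.3 µg/mL; score merges spot fluorescence near 667 nm with signal-to-noise over triplicate slides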
# [8] = system: Sam68 (KHDRBS1); experiment: Sam68 small-molecule binders, primary screen, biochemical, small-molecule microarray, 635 nm fluorescence (AID 1125); conditions: small-molecule microarray binding, higher = more signal;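 also: score merges 667 nm channel intensity with signal to noise over triplicate slides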
# [9] = system: Chordin-like protein 2 (CHRDL2); experiment: CHRDL2 small-molecule binders, primary screen, biochemical, small-molecule microarray, 635 nm fluorescence (AID 1126); conditions: small-molecule microarray binding, fluorescence 635 nm; higher = more signal;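 also: printed compound slides probed with Chrdl2 protein at 4 µg/mL for 1 h at 4 C; score merges 667 nm emission intensity with signal to noise over three replicate slides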
# [10] = biological target: Concanavalin-A (Canavalia ensiformis) (UniProt P02866); experiment: ConA small-molecule binders, primary screen, artefact control for SMM control protein annotation, biochemical, small-molecule microarray, Alexa647 label, 635 nm (AID 1127); conditions: ConA-A647 binding fluorescence, higher = more signal;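 also: z combines 667 nm emission intensity with signal-to-noise across three replicate slides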
# [11] = anti-His antibody binders, primary screen, artefact control for SMM control protein annotation, biochemical, small-molecule microarray, 635 nm fluorescence (AID 1128); conditions: anti-His Alexa647 antibody binding, higher = more signal;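 also: score merges feature fluorescence with signal-to-noise for each printed compound spot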
# [12] = system: Human papillomavirus type 1a E7 protein (residues 1-88); experiment: HPV1a E7 small-molecule binders, primary screen, biochemical, small-molecule microarray, residues 1-88, 635 nm (AID 1129); conditions: small-molecule microarray binding, fluorescence 635 nm; higher = more signal
# [13] = biological target: Focal adhesion kinase 1 (Homo sapiens) (UniProt Q05397); experiment: small-molecule microarray binders of FAK, primary screen, biochemical, 635/667 nm fluorescence, BSA, DTT (AID 1130); conditions: PTK2 binding, 635 nm fluorescence, higher = more signal;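 also: composite of spot emission at 667 nm and signal to noise over triplicate slides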
# [14] = system: Fibrinogen (Alexa647-labelled); experiment: fibrinogen binders on compound microarrays, profiling panel, artefact control for SMM control-protein annotation, biochemical, small-molecule microarray, 635/667 nm fluorescence (AID 1131); conditions: fibrinogen-A647 binding fluorescence, higher = more signal;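 also: z-score merges 667 nm fluorescence with per-spot signal-to-noise over triplicate slides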
# [15] = biological target: Follistatin (Homo sapiens) (UniProt P19883); experiment: follistatin binders on small-molecule microarrays, primary screen, biochemical, small-molecule microarray, 635/667 nm fluorescence (AID 1132); conditions: FST binding, 635 nm fluorescence, higher = more signal
# [16] = biological target: Fibroblast growth factor 2 (Homo sapiens) (UniProt P09038); experiment: FGF2 binders on small-molecule microarrays, primary screen, biochemical, small-molecule microarray, 635/667 nm fluorescence (AID 1133); conditions: small-molecule microarray binding, FGF2, fluorescence 635/667; higher = more signal
# [17] = mitochondrial membrane potential change in A549 cells, profiling panel, cell-based, JC-1 fluorescence, basal, 24 h, 100 nL (AID 1138); conditions: higher = more signal;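 also: A549 lung adenocarcinoma cells under basal conditions with no added stimulus; test concentration not given here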
# [18] = system: Lefty1; experiment: Lefty1 binders on small-molecule microarrays, primary screen, biochemical, small-molecule microarray, 635/667 nm fluorescence (AID 1139); conditions: small-molecule microarray binding, fluorescence 635/667; higher = more signal
# [19] = system: wheat germ agglutinin (Triticum aestivum), Alexa647-labelled; experiment: wheat germ agglutinin binders on compound microarrays, profiling panel, artefact control for SMM control-protein annotation, biochemical, small-molecule microarray, 635/667 nm fluorescence (AID 1140); conditions: WGA-A647 binding, 635 nm fluorescence, higher = more signal;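 also: score merges 667 nm feature emission with signal to noise over triplicate slides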
# [20] = biological target: Luciferin 4-monooxygenase (Photinus pyralis) (UniProt P08659); experiment: firefly luciferase enzyme inhibitors, primary screen, biochemical, luminescence, purified enzyme, 2006 set (AID 1141); conditions: SteadyGlo luminescence, 30 min, higher = more signal, called active from +8 up or from −8 down;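 also: cell-free assay with purified firefly luciferase at 100 ng per well in PBS; test concentration not given here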
# Luciferin 4-monooxygenase (Photinus pyralis), sequence (P08659 whole entry, looked up): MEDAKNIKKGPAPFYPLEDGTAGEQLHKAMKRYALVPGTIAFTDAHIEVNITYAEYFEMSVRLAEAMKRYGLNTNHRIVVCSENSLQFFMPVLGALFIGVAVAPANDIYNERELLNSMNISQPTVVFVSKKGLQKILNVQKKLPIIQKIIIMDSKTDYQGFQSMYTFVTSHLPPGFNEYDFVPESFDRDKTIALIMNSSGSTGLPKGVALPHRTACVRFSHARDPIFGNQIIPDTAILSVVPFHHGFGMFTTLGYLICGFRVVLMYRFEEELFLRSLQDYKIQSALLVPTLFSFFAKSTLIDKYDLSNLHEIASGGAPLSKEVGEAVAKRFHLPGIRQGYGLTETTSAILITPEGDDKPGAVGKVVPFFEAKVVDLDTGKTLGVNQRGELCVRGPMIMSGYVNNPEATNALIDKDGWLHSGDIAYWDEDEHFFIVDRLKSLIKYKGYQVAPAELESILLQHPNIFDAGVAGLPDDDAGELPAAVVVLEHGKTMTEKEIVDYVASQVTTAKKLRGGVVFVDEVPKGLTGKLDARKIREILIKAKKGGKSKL
# Albumin (Bos taurus), sequence (P02769 whole entry, looked up): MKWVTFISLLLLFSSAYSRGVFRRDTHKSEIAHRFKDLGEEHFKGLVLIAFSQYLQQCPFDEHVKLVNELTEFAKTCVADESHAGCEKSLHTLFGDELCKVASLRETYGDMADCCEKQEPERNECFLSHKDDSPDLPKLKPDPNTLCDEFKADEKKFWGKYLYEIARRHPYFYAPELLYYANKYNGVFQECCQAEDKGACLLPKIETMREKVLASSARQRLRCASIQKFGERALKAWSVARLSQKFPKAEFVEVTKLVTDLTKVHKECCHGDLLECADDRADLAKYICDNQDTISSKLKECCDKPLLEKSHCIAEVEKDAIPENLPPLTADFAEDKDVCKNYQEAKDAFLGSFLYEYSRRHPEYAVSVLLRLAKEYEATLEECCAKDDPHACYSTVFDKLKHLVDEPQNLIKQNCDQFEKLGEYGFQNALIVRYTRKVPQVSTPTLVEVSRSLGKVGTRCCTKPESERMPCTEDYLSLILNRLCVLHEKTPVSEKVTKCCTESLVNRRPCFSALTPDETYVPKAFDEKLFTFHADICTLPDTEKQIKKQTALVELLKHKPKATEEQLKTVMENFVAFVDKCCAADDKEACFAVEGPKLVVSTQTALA
# Fibroblast growth factor 2 (Homo sapiens), sequence (P09038 whole entry, looked up): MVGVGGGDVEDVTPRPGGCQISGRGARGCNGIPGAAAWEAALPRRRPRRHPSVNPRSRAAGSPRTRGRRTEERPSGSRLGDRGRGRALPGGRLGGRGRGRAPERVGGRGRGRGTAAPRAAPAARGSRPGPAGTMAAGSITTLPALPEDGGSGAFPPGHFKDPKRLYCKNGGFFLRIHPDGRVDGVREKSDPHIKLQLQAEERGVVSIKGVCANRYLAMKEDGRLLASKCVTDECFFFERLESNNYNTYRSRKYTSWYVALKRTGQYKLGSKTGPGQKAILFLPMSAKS
# Focal adhesion kinase 1 (Homo sapiens), sequence (Q05397 whole entry, looked up): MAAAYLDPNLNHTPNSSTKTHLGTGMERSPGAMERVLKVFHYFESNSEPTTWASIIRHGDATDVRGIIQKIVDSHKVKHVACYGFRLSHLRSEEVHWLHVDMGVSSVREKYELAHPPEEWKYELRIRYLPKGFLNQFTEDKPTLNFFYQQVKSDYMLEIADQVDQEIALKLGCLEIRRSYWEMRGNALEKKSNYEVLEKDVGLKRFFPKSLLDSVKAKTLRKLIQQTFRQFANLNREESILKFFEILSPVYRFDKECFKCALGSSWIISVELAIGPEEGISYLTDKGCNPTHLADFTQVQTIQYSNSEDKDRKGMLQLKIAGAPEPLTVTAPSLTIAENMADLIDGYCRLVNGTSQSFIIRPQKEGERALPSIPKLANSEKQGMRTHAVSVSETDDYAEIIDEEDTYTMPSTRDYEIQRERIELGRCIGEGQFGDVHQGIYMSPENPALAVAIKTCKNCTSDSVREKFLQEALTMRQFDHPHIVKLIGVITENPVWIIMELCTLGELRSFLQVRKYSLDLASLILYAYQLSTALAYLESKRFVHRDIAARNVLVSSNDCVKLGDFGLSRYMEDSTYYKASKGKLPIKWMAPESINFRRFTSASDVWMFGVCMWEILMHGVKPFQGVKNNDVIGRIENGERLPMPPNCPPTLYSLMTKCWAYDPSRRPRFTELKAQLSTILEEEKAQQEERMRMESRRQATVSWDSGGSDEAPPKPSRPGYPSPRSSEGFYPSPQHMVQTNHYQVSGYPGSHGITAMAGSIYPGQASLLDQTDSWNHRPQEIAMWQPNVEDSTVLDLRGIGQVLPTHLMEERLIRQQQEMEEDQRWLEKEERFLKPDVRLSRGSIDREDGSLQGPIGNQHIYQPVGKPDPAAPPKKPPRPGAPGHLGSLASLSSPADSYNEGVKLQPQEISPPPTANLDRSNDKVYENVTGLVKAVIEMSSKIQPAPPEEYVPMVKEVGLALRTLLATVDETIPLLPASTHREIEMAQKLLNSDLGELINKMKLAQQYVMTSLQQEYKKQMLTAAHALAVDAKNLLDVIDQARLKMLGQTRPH
# Concanavalin-A (Canavalia ensiformis), sequence (P02866 whole entry, looked up): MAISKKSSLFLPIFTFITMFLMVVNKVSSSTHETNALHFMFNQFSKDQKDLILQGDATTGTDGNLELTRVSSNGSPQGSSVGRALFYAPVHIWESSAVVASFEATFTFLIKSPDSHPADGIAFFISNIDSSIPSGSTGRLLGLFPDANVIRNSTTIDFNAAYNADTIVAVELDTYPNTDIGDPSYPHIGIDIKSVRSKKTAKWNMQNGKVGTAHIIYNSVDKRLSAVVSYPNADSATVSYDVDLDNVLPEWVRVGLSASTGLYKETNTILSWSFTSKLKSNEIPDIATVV
# Follistatin (Homo sapiens), sequence (P19883 whole entry, looked up): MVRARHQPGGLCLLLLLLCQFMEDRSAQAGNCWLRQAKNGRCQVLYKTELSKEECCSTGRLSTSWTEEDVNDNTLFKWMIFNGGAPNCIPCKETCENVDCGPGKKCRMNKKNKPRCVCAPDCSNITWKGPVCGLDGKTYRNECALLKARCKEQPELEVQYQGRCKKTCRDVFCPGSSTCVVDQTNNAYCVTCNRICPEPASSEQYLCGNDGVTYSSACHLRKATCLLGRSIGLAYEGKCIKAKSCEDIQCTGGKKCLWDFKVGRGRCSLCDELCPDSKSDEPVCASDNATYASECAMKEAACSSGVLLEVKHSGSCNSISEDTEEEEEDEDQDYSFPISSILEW
SMILES,composite z-score [1],composite Z-score [2],composite z-score [3],composite z-score [4],composite z-score [5],composite z-score [6],composite z-score [7],composite z-score [8],composite z-score [9],composite z-score [10],composite z-score [11],composite z-score [12],composite z-score [13],composite z-score [14],composite z-score [15],composite z-score [16],z-score [17],composite z-score [18],composite z-score [19],z-score [20]
COC(=O)C1=CC(c2ccc(CO)cc2)=CC(C2CC2)N(Cc2cc3c(cc2Br)OCO3)C=C1C(=O)OC (stereo not given),0.861,2.69 (inactive),0.448,0.165,0.814,2.82,1.24,1.31,0.0562,1.19,2.85,1.19,0.833,0.879,0.62,0.907,0.835,0.413,1.06,-0.817 (inactive)
COc1ccc(CCNC(=O)[C@@]2(C)c3ccccc3C(=O)N(Cc3ccc(OC(F)(F)F)cc3)[C@H]2c2ccc(CO)cc2)cc1,-0.146,0.431 (inactive),-0.104,-0.163,0.611,1.37,0.687,1.3,0.309,0.781,-0.0781,1.21,1.13,0.576,1.3,1.76,0.791,0.268,0.375,-0.629 (inactive)
Cc1ccc(N2C(=O)c3ccccc3[C@@H](C(=O)NCCN3CCOCC3)[C@@H]2c2ccc(CO)cc2)nc1,0.132,0.309 (inactive),0.595,-0.162,-0.234,0.719,-0.496,-0.342,-1.27,-0.469,-0.227,-0.818,-0.317,-2.27,0.37,-1.08,-0.0724,-0.702,-0.183,1.09 (inactive)
O=C1OCCC/C=C\[C@H]2OC34C=CCN(Cc5ccccc5)C(=O)[C@H]3N(CCO)C(=O)[C@@H]4C12 (stereo not given in full),-0.78,0.822 (inactive),0.157,-0.0658,0.885,1.11,0.623,0.747,-0.32,-0.619,-0.941,0.444,-0.287,-0.956,-0.296,-0.259,1.64,0.398,-0.889,-1.56 (inactive)
C=CC[C@]12N=C(c3ccc(OCCCO)cc3)O[C@H]1c1ccccc1N(CCC)C2=O,-0.0791,1.91 (inactive),0.467,0.14,0.705,2.85,0.674,1.29,1.2,1.09,2.3,0.917,0.685,0.488,1.46,1.35,0.948,0.613,0.954,-3.66 (inactive)
